Results reported in PubChem BioAssay (NCATS).
Where “and” joins values, the source holds several entries; their conditions need not be identical. Equal values may be shown once. Results filed as inconclusive are left out. Calls of active or inactive are those of the source. Unless noted, calls come from the whole dose curve; as a rule, active = well fitted cell-killing curve with a large enough effect; inconclusive = small, poorly fitted or top-dose-only effect; inactive = flat fitted curve, though single readings scatter.

Experiments:
[1] = Cell Viability - LYMP2-002 (AID 977);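 note: series mostly up to about 92 µM; compound exposure lasted 24 h at 37 °C; plate controls were DMSO only for no effect and 92 µM tetraoctylammonium bromide for full effect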
Procedure, shortened: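 Human lymphoblastoid LYMP2-002 cells, 2500 per well, exposed to compounds for 24 h at 37 C in complete medium; viability read as intracellular ATP by CellTiter-Glo luminescence, AC50 from Hill fits.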

[2] = Cell Viability - LYMP2-006 (AID 978); note: series mostly up to about 92 µM; % is set by controls: 0 for no effect and ±100 for the full control effect; nearly all actives have a fitted effect of over 60% in size
Procedure, shortened: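 Cells are seeded at 2500 per well and rested 5 hr at 37 C. Compounds are added across a concentration series for 24 hr at 37 C, after which ATP is quantified by luciferase luminescence.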

[3] = Cell Viability - LYMP2-007 (AID 979);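 note: cells exposed to compound for 24 h before reading; 0% = DMSO only and the negative end = 92 µM tetraoctylammonium bromide; nearly all actives have a fitted effect of over 60% in size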
Procedure, shortened: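 Human lymphoblastoid LYMP2-007 cells (2500/well) preincubated 5 h at 37 C, then treated 24 h at 37 C in complete medium. Viability by CellTiter-Glo ATP luminescence after 30 min at room temperature; AC50 from Hill fits.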

[4] = Cell Viability - LYMP2-008 (AID 980); note: % is set by controls: 0 for no effect and ±100 for the full control effect; nearly all actives have a fitted effect of over 60% in size
Procedure, shortened: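 LYMP2-008 lymphoblastoid cells (2500/well) plated 5 h, then treated 24 h at 37 C in complete medium. Viability read as intracellular ATP by CellTiter-Glo luminescence after 30 min at room temperature; AC50 from Hill fits.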

[5] = Cell Viability - LYMP2-010 (AID 981); note: % is set by controls: 0 for no effect and ±100 for the full control effect; nearly all actives have a fitted effect of over 55% in size
Procedure, shortened: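 Human lymphoblastoid LYMP2-010 cells (2500/well) treated 24 h at 37 C in complete medium; viability read as intracellular ATP by CellTiter-Glo luminescence. AC50 from Hill fits of concentration-response data; tetraoctylammonium bromide positive control.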

[6] = Cell Viability - LYMP2-012 (AID 982);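 note: cellular ATP by luciferase luminescence where a drop means cytotoxicity; cells exposed to compound for one day before reading; 0% = DMSO only and full loss = 92 µM tetraoctylammonium bromide; nearly all actives have a fitted effect of over 55% in size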
[7] = Cell Viability - LYMP2-014 (AID 983);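 note: series mostly up to about 92 µM; plate controls were DMSO only for no effect and 92 µM tetraoctylammonium bromide for full effect; nearly all actives have a fitted effect of over 50% in size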
Procedure, shortened: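 LYMP2-014 human lymphoblastoid cells, 2500/well, treated 24 h at 37 C in complete medium; viability by CellTiter-Glo ATP luminescence after 30 min at room temperature. AC50 from Hill fits of qHTS concentration-response; tetraoctylammonium bromide positive control.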

[8] = Cell Viability - LYMP2-016 (AID 984); note: % is set by controls: 0 for no effect and ±100 for the full control effect; nearly all actives have a fitted effect of over 55% in size
Procedure, shortened: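 Cells were seeded at 2500 per well and rested 5 hr before a 24 hr compound exposure at 37 C. Viability was then gauged as cellular ATP by luciferase luminescence, with AC50 values fitted to the Hill equation.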

[9] = Cell Viability - LYMP2-018 (AID 985);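 note: plate controls were DMSO only for no effect and tetraoctylammonium bromide at 92 µM for full effect; nearly all actives have a fitted effect of over 50% in size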
Procedure, shortened: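 Human lymphoblastoid LYMP2-018 cells, 2500/well, settled 5 hr at 37 C then exposed to compound 24 hr at 37 C; intracellular ATP measured by CellTiter-Glo luminescence. AC50 from Hill-equation concentration-response fits.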

[10] = Cell Viability - LYMP2-020 (AID 986);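 note: series mostly up to about 92 µM; plate controls were DMSO only for no effect and tetraoctylammonium bromide at 92 µM for full effect; nearly all actives have a fitted effect of over 55% in size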
Procedure, shortened: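 Human lymphoblastoid LYMP2-020 cells (2500/well) preincubated 5 h at 37 C, then treated 24 h at 37 C. Viability measured as intracellular ATP by CellTiter-Glo luminescence after 30 min at room temperature; AC50 from Hill fits.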

[11] = Cell Viability - LYMP2-022 (AID 987)
Procedure, shortened: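 LYMP2-022 lymphoblastoid cells (2500/well, complete medium) were treated with compounds for 24 hours at 37 C; intracellular ATP was then read by CellTiter-Glo luminescence after 30 min at room temperature. AC50 values were derived from Hill-equation fits.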

[12] = Cell Viability - LYMP2-026 (AID 989); note: % is set by controls: 0 for no effect and ±100 for the full control effect; nearly all actives have a fitted effect of over 50% in size
Procedure, shortened: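 Human lymphoblastoid LYMP2-026 cells, 2500/well, exposed to compound 24 h at 37 C in complete medium. Viability as intracellular ATP by CellTiter-Glo luminescence; AC50 from Hill fits of qHTS concentration-response.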

[13] = Cell Viability - LYMP1-002 - Assay at 24 hr (AID 993); note: % is set by controls: 0 for no effect and ±100 for the full control effect
Procedure, shortened: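 Human lymphoblastoid LYMP1-002 cells (2500/well) treated 24 h at 37 °C; viability as intracellular ATP by CellTiter-Glo luminescence. Tetraoctylammonium bromide as positive control; AC50 from Hill-equation fits of qHTS concentration-response.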

[14] = Cell Viability - LYMP1-002 - Assay at 40 hr (AID 994);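 note: 0% = DMSO only and full inhibition = 92 µM tetraoctylammonium bromide; nearly all actives have a fitted effect of over 60% in size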
Procedure, shortened: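 LYMP1-002 human lymphoblastoid cells (2500/well, complete medium) were treated with compounds for 40 hr at 37 C. Intracellular ATP was measured by CellTiter-Glo luminescence, and AC50 values came from Hill-equation fits of concentration-response data; tetraoctylammonium bromide was the positive control.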

[15] = qHTS Assay for Identification of Small Molecule Inducers of Hypoxia Response (AID 2120; active = well fitted curve in the direction sought with a large enough effect in the signal ratio, with a control signal flat, not every such curve was filed as active; the % refers to the signal ratio; note: 0% is about no effect)
Procedure, shortened: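 HRE-bla ME-180 cells in Opti-MEM with 0.5% dialyzed FBS, pre-plated 4-5 h, then compound titration for 17 h at 37 degrees Celsius. CCF4 loaded 2.5 h at room temperature; 460/530 nm ratio gave %Activity and AC50 for induction.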

[16] = target: Estrogen receptor (Homo sapiens) (UniProt P03372); experiment: qHTS assay for small molecule antagonists of estrogen receptor alpha signaling (AID 588513; active = well fitted curve in the direction sought with a large enough effect in the signal ratio, with a control signal flat, not every such curve was filed as active; the % refers to the signal ratio; note: % is set by controls: 0 for no effect and ±100 for the full control effect)
Sequence of Estrogen receptor (Homo sapiens) (P03372 whole entry, looked up): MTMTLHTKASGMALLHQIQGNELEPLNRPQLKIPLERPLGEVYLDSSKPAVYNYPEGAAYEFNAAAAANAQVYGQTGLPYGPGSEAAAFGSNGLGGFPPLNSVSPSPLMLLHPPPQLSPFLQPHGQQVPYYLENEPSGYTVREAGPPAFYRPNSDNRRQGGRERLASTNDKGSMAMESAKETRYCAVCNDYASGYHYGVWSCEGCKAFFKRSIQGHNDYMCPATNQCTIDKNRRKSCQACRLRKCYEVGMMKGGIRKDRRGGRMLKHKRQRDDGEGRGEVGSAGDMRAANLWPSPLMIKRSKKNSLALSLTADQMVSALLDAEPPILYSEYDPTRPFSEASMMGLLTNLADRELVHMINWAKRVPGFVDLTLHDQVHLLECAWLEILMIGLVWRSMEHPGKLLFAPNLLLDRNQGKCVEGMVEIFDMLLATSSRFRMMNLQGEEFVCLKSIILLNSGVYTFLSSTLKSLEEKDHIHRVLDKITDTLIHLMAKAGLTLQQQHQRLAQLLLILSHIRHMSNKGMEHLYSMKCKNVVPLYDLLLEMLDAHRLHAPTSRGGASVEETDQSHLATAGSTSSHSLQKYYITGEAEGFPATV
Procedure, shortened: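 Fluorescence from CCF4 substrate after 2 h at room temperature gave reporter activity; cells had been exposed to compound and 0.5nM 17-beta-estradiol for 18 h at 37 C. Hill-equation fitting yielded IC50 and maximal response.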

[17] = target: Estrogen receptor (Homo sapiens) (UniProt P03372); experiment: qHTS assay for small molecule agonists of estrogen receptor alpha signaling (AID 588514; calls by dose curve;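 note: 0% = vehicle only and 100% = reference agonist; nearly all actives have a fitted effect of over 70% in size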)
Procedure, shortened: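 ER-alpha-UAS-bla GripTite HEK293 cells, 5000/well in 2% charcoal/dextran-stripped FBS medium, treated with compound titrations 18 h at 37 C. CCF4 beta-lactamase read by fluorescence after 2 h RT; normalised to 20 nM 17-beta-estradiol (100%) and DMSO (0%), Hill fit for EC50 and efficacy.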

[18] = target: Glucocorticoid receptor (Homo sapiens) (UniProt P04150); experiment: qHTS assay for small molecule agonists of glucocorticoid receptor signaling (AID 588532; active = well fitted curve in the direction sought with a large enough effect in the signal ratio, with a control signal flat; the % refers to the signal ratio;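 note: 100% = dexamethasone at 0.1 µM and 0% = DMSO only wells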); details: HeLa MMTV-bla, beta-lactamase ratio, agonist, 18 h; stronger effect = higher value; percent of dexamethasone control, DMSO zero
Sequence of Glucocorticoid receptor (Homo sapiens) (P04150 whole entry, looked up): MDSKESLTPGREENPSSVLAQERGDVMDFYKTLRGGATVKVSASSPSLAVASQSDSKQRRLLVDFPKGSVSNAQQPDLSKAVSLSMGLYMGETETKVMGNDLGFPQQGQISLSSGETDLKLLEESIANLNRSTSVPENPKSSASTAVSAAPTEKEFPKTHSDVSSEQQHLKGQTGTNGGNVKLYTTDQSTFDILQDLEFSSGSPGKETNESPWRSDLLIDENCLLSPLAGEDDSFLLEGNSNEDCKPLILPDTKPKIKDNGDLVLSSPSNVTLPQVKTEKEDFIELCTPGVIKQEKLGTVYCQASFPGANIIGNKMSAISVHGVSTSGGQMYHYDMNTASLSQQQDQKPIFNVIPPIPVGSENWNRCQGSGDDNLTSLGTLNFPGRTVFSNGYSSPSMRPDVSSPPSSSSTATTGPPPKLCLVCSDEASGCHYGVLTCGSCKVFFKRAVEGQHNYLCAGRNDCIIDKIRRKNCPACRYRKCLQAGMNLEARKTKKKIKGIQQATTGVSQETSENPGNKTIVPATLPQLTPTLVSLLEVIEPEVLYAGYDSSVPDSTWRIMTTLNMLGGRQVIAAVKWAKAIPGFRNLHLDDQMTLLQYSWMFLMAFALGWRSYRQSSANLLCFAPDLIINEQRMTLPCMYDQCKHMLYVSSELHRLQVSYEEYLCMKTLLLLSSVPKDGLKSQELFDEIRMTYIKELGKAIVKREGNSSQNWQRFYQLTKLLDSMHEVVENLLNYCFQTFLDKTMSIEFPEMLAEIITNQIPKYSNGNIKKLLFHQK
Procedure, shortened: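 Cells were plated and rested 3-5 h at 37 C, compounds were added in titration and incubated 18 h, then CCF4 substrate was loaded for 2 h at RT before reading blue/green fluorescence. EC50 came from Hill-equation fitting.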

[19] = target: Glucocorticoid receptor (Homo sapiens) (UniProt P04150); experiment: qHTS assay for small molecule antagonists of glucocorticoid receptor signaling (AID 588533; active = well fitted inhibition curve with a large enough effect in the signal ratio, with a control signal flat, not every such curve was filed as active; the % refers to the signal ratio; note: % is set by controls: 0 for no effect and ±100 for the full control effect)
Procedure, shortened: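 Antagonist-mode qHTS: compound titrations added to GRE-bla HeLa cells, then dexamethasone 2 nM final; 18 h, 37 C. CCF4 FRET fluorescence normalized to dexamethasone and DMSO; IC50 from Hill fit.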

[20] = target: Peroxisome proliferator-activated receptor gamma (Homo sapiens) (UniProt P37231); experiment: qHTS assay for small molecule agonists of peroxisome proliferator-activated receptor gamma signaling (AID 588536; active = well fitted curve in the direction sought with a large enough effect in the signal ratio, with a control signal flat, not every such curve was filed as active; the % refers to the signal ratio;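 note: 0% = DMSO basal wells and 100% = rosiglitazone at 2 µM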)
Sequence of Peroxisome proliferator-activated receptor gamma (Homo sapiens) (P37231 whole entry, looked up): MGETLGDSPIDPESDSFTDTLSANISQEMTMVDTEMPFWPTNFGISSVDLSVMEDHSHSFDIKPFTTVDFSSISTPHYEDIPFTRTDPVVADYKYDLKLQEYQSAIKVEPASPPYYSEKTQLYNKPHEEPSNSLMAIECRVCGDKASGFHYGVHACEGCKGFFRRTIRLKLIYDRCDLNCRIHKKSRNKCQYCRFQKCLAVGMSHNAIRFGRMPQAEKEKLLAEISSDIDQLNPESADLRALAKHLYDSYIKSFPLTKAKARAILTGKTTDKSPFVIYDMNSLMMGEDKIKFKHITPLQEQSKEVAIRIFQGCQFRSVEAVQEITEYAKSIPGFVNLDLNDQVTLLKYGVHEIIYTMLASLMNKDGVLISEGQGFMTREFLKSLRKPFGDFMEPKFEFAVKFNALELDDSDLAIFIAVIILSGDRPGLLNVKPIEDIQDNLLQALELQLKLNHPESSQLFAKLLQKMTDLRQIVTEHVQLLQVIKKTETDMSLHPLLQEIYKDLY
Procedure, shortened: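 Test agents, titrated, stimulated HEK293 UAS-bla cells overnight (16 h, 37 C). Substrate CCF4 was then added for two hours at room temperature before fluorescence reading.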

[21] = target: Peroxisome proliferator-activated receptor gamma (Homo sapiens) (UniProt P37231); experiment: qHTS assay for small molecule antagonists of peroxisome proliferator-activated receptor gamma signaling (AID 588537; active = well fitted inhibition curve with a large enough effect in the signal ratio, with a control signal flat, not every such curve was filed as active; the % refers to the signal ratio;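 note: reporter cells co-stimulated with 50 nM rosiglitazone agonist during compound treatment; % of control where 0% means no effect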)
Procedure, shortened: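 PPARγ-UAS-bla HEK293 cells (3000/well) in 1% charcoal/dextran-stripped FBS are treated with compound, then stimulated with 50 nM rosiglitazone for 16 h at 37 °C. Read-out is CCF4 β-lactamase fluorescence after 2 h at RT. IC50 comes from Hill fits normalised to rosiglitazone and DMSO.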

[22] = target: Vitamin D3 receptor (Homo sapiens) (UniProt P11473); experiment: qHTS assay for small molecule antagonists of vitamin D receptor signaling (AID 588541; calls by dose curve;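 note: receptor activated by calcitriol during compound treatment; series mostly up to about 77 µM; % is set by controls: 0 for no effect and ±100 for the full control effect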)
Sequence of Vitamin D3 receptor (Homo sapiens) (P11473 whole entry, looked up): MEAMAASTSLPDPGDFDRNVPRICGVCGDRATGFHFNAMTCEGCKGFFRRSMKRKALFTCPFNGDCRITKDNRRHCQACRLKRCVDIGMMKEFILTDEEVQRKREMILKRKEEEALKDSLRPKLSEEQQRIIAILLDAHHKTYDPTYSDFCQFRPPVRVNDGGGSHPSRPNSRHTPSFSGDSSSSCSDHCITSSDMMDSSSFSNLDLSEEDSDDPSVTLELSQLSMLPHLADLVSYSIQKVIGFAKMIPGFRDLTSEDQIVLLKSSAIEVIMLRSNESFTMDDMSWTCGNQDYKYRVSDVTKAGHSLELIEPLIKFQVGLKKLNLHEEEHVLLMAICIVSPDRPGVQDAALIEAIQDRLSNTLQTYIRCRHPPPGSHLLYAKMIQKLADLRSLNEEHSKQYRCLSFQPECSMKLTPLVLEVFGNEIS
Procedure, shortened: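 VDR-UAS-bla HEK293T cells in 2% charcoal-stripped FBS were stimulated with 1-alpha,25-dihydroxyvitamin D3 (3 nM final) plus compound for 16 h at 37 C. The beta-lactamase CCF4 readout was normalized to 50 nM agonist and DMSO, and Hill fits gave IC50.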

[23] = target: Vitamin D3 receptor (Homo sapiens) (UniProt P11473); experiment: qHTS assay for small molecule agonists of vitamin D receptor signaling (AID 588543; calls by dose curve;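 note: 0% = DMSO basal and 100% = reference agonist control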)
Procedure, shortened: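 Reporter cells (HEK293T, VDR-UAS-bla) were seeded in medium with 2% charcoal-stripped serum and incubated 5 h, then compounds in concentration series were added for 16 h at 37 °C. Stimulation was scaled between DMSO basal and 50 nM 1α,25-dihydroxyvitamin D3.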

CCCCOC(=O)c1ccccc1C(=O)OCCCC
inactive: Potency [1] | Potency [2] | Potency [3] | Potency [4] | Potency [5] | Potency [6] | Potency [7] | Potency [8] | Potency [9] | Potency [10] | Potency [11] | Potency [12] | Potency [13] | Potency [14] | outcome [15] | Potency [16] | Potency [17] | activation [18] -1.41% and -0.473% | Potency [19] | outcome [20] | Potency [21] | outcome [22] | outcome [23]
